# Measured values taken from PubChem BioAssay (Tox21).
# Activity calls are given as the source filed them. The call rests on the fitted dose curve; in most records, active means well fitted curve in the direction sought with a large enough effect in the repeat runs; inconclusive means weak or mixed curves; inactive means flat fitted curve, though single readings scatter.
# Test: qHTS assay to test for compound auto fluorescence at 590 nm (red) in HepG2 cells (AID 720674)
# Conditions: HepG2 autofluorescence, red 540/590 nm, 1 h; series mostly up to 91.3 µM
# Text: U.S. Tox21 Program National Center for Advancing Translational Sciences [NCATS] NIH Chemical Genomics Center [NCGC] U.S. Environmental Protection Agency [EPA] National Institutes of Environmental Health Sciences [NIEHS] National Toxicology Program [NTP] U.S. Food and Drug Administration [FDA] Tox21 Assay Overview: Compound auto fluorescence often interferes with screening of the compound library against various biological targets and signaling pathways. Some of these compounds may have fluorophoric properties. Such properties may interfere with the assay outputs resulting in false positives and/or negatives. To decrease such complications and ensure the compound activities are relevant in terms of biological response, the Tox21 10K compound library was screened for auto fluorescence. From the fluorophores used as reporter signals in our screening assays, the auto fluorescence equivalencies of compounds against three fluorophores have been evaluated: Triamterene, Fluorescein and Rose Bengal sodium for blue, green and red fluorescence, respectively. The fluorescence intensities were measured using Excitation/Emission wavelengths at 405/460nm, 485/535nm and 540/590nm for blue, green and red labels, respectively. This assay includes the red fluorescence data.
# Tox21 Assay Protocol Summary: 2,000 HepG2 cells in 5 uL of culture medium (MEM containing 10% FBS) per well were dispensed into black wall/clear bottom 1536-well plates using a Multidrop Combi Dispenser (ThermoFisher Scientific, Waltham, MA). The assay plates were incubated overnight at 37 C to allow cell attachment to the well bottom, followed by the transfer of 23 nL compound or DMSO vehicle by a pintool work station (Kalypsys , San Diego, CA). After the assay plates were incubated for 1 hr at 37 C and 5% CO2, fluorescence intensities in the assay plates were measured by an Envision (PerkinElmer, Shelton, CT) plate reader using three labels for measuring blue, green and red fluorescence at […] 460, 535 and 590 nm respectively.
# On the % scale 0 is the no-effect control and ±100 the full control effect.
Compound,outcome,"fluorescence, relative to Rose Bengal"
C=CC(=O)OCC(C)OCC(C)OCC(C)OC(=O)C=C (stereo not given),inactive,–
CC(C)=CCCC(C)CC=O (stereo not given),inactive,–
Oc1ccc(O)c2c(O)cccc12,inactive,–
CCC(C)N(C)C(=O)c1cc2ccccc2c(-c2ccccc2Cl)n1 (stereo not given),inactive,–
N#Cc1cc2ccccc2c2ccccc12,inactive,–
CC(C)CC=O,inactive,–
CCCCOc1ccc(CC(=O)NO)cc1,–,0.376% [at 18.6 µM] (inactive)
CC(=O)CC(=O)c1ccccc1,inactive,–
CC(=O)N(O)CCCCCNC(=O)CCC(=O)N(O)CCCCCNC(=O)CCC(=O)N(O)CCCCCN,–,0.119% [at 18.6 µM] (inactive)
Cc1nc2ccccc2n1Cc1ccc(Cl)cc1,inactive,–
CC1CCc2cc(F)cc3c(=O)c(C(=O)O)cn1c23 (stereo not given),inactive,–
O=C(O)C(c1ccc(Cl)cc1)c1ccc(Cl)cc1,inactive,–
CC(=O)[C@@]1(O)CC[C@H]2[C@@H]3C[C@H](C)C4=CC(=O)CC[C@]4(C)[C@H]3CC[C@@]21C,inactive,–
Cc1ccc(C(N)=O)cc1N,inactive,–
ClC(Cl)(Cl)c1ccc(C(Cl)(Cl)Cl)cc1,inactive,–
O=S1(=O)N=C(O)c2ccccc21,inactive,–
CCCCCOC(=O)COc1cc(N2C(=O)C3=C(CCCC3)C2=O)c(F)cc1Cl,inactive,–
Cc1cccc(OCCOc2cccc(C)c2)c1,inactive,–
CC(CN)CCCN (stereo not given),inactive,–
CN1CCN(C2=Nc3ccccc3Sc3ccc(Cl)cc32)CC1,inactive,–

Compound,outcome,"fluorescence, relative to Rose Bengal"
CC(C)c1ccccc1C(C)C,inactive,–
CCN(CC)CCOC(=O)C1(c2ccccc2)CCCC1,inactive,–
COC(=O)CSc1cc(N=c2sc(=O)n3n2CCCC3)c(F)cc1Cl,inactive,–
NCc1ccccc1,inactive,–
CCCCCCOC(=O)CCC,inactive,–
CC(=O)Nc1ccc(/C=N/NC(N)=S)cc1,inactive,–
CC(C(=O)O)c1ccc(C(=O)c2ccccc2)s1 (stereo not given),–,-0.233% [at 18.6 µM] (inactive)
O=C1CCCCCO1,inactive,–
CC(C)(C)c1cc(O)c(C(C)(C)C)cc1O,inactive,–
OCC1CC2CC1C1CCC(CO)C21 (stereo not given),inactive,–
COc1cc(C(C)(C)C)c(O)c(C(C)(C)C)c1,inactive,–
CCCCCCCC/C=C\CCCCCCCC(N)=O,inactive,–
c1ccc(-c2nc[nH]c2-c2ccccc2)cc1,inactive,–
C#CCOC(=O)[C@@H](C)Oc1ccc(Oc2ncc(Cl)cc2F)cc1,inactive,–
CCCCCCCCCCCCCCCBr,inactive,–
CC(C)CCCCCCOC(=O)c1ccc(C(=O)OCCCCCCC(C)C)c(C(=O)OCCCCCCC(C)C)c1,inactive,–
NC(N)=NN=C(/C=C/c1ccc([N+](=O)[O-])o1)/C=C/c1ccc([N+](=O)[O-])o1,inactive,–
CC[C@@H]1C[C@H](N(Cc2cc(C(F)(F)F)cc(C(F)(F)F)c2)C(C)=O)c2cc(C(F)(F)F)ccc2N1C(=O)OC(C)C,inactive,–
O=C(O)COC(=O)Cc1ccccc1Nc1c(Cl)cccc1Cl,–,0.242% [at 18.6 µM] (inactive)
CC(C)NCC(O)c1cc(O)cc(O)c1 (stereo not given),inactive,–
